Results reported in PubChem BioAssay (NCI).
The panel holds about 83,000 compounds, 20% with a hit somewhere; the sample as a whole holds those more often.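 Testing used 96-well plates and a 48-hour single-concentration exposure. Example: -40 means 40% of the starting cells died.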 Values without a mark were called inactive. Active and inactive are the calls of the source.

These compounds were tested on OVCAR-8 ovarian (assay: NCI-60 one-dose screen, 48 h (100 = growth as untreated, 0 = no growth, -100 = all killed)). Conditions: 10 µM unless noted.
Procedure: Growth inhibition of the OVCAR-8 human tumor cell line is measured as a screen for anti-cancer activity. Cells are grown in 96 well plates and exposed to the test compound for 48 hours. Compounds are tested at a single concentration, which is 10^-5 M for most compounds. The reported endpoint is percent growth (GI% or GIPRCNT), where numbers from 0 - 100% represent growth inhibition, and numbers from -100% - 0 represent cell death. For example, a value of 40 represents 60% growth inhibition. A value of 0 means no net growth occurred over the course of the experiment. A value of -40 indicates 40% of cells at the beginning of the experiment died by the end of the experiment. A value of -100 means all cells are dead at the end of the experiment.
NCI-60 Human Tumor Cell Lines Screen was performed using the standard one-dose NCI protocol, which is described in more detail at https://dtp.cancer.gov/discovery_development/nci-60/default.htm.
Compounds with GIPRCNT values below 10 were considered active. Activity score was based on GIPRCNT using the following formula: […]
Score is 0 for GIPRCNT values of 100 or above, 50 for GIPRCNT values of 0, and 100 for GIPRCNT values of -100.

Structure (SMILES) | growth
CCN1CCN(CC(=O)Nc2nc3ccc(NCc4ccc(Br)cc4)cc3s2)CC1 | 81.8%
CCN1C(=O)N(CC)C2C1NN=c1s/c(=C\c3cc4ccccc4[nH]3)c(=O)n12 (stereo not given) | -14.2% (active)
C=C(CN1CC=CCC1)[C@@H]1CC[C@]2(CO)CC[C@]3(C)[C@H](CC[C@@H]4[C@@]5(C)CC[C@H](O)C(C)(C)[C@@H]5CC[C@]43C)[C@@H]12 | 101%
CC1=NN(c2ccc(Cl)cc2)CC1(C)N=O (stereo not given) | 88.2%
COc1cccc(NC(=O)c2cccc(C3CCc4c(cc(OC)c(OC)c4OC)O3)c2)c1 (stereo not given) | 54.5%
O=C(Cn1nnc([N+](=O)[O-])n1)c1ccccc1 | 101%
CC[C@H](C)[C@H](NC(=O)[C@H](CCCNC(=N)N)NC(=O)[C@H](Cc1c[nH]c2ccccc12)NC(=O)[C@@H](NC(=O)[C@H](CCCCN)NC(=O)[C@H](CCCCN)NC(=O)[C@@H](NC(=O)[C@@H](NC(=O)[C@@H](NC(=O)[C@H](CCCCN)NC(=O)[C@H](Cc1ccccc1)NC(=O)[C@H](CCCCN)NC(=O)[C@H](CCCCN)NC(=O)[C@H](Cc1ccccc1)NC(=O)[C@@H](NC(=O)[C@@H](N)CCCCN)[C@@H](C)CC)[C@@H](C)O)[C@@H](C)CC)[C@@H](C)CC)C(C)C)C(=O)N[C@@H](Cc1ccccc1)C(=O)NCC(=O)N[C@@H](CCCNC(=N)N)C(=O)N[C@@H](Cc1ccccc1)C(N)=O | 0.804% (active)
COc1ccccc1-n1c(-c2cc(O)ccc2C)cn2c3c(=O)[nH]c(=O)n(C)c3nc12 | 66.5%
O=C(O)CCCc1cnc2c3sccc3nc(SCc3c(Cl)cccc3Cl)n12 | 63.7%
O=C1Nc2ccc(F)cc2/C1=C\c1nc(-c2ccccc2F)n2ccccc12 | 80.6%
Cc1[nH]c(C(=O)Nc2cccc(OC3CCNCC3)c2)c(Cl)c1Cl | 94.2%
Nc1c(C(=O)Nc2ccccn2)sc2nc3c(cc12)C(O)CCC3 (stereo not given) | 36.5%
CC(CN)[C@@H]1CC[C@]2(CO)CC[C@]3(C)[C@H](CC[C@@H]4[C@@]5(C)CCC(N)C(C)(C)[C@@H]5CC[C@]43C)[C@@H]12 (stereo not given in full) | -78.4% (active)
COc1cc(-c2nc3ccc(C)cc3[nH]2)ccc1OCC(=O)N=Nc1c(O)[nH]c2ccc(Cl)cc12 | -34.7% (active)
Cn1cccc1/C=C1\C(=O)Nc2ccccc21 | 107%
Cn1cc(C(=O)c2nc(-c3c[nH]c4ccc(Br)cc34)no2)c2cc(Br)ccc21 | 48.6%
O=S(=O)(c1ccccc1)N1CCCN(c2nc(-c3ccccc3)nc3nc(-c4ccccc4)oc23)CC1 | 104%
COc1ccc(/C=C/C(=O)c2ccc(NC(=O)CSc3nnc(-c4cc(-c5ccccc5)nc5ccccc45)n3-c3ccccc3)cc2)cc1 | 93.5%
Brc1ccc(-c2cnc3nonc3n2)cc1 | 80.5%
O=C1/C(=C/c2cccc([N+](=O)[O-])c2)COc2ccc(O)cc21 | 31.2%

Structure (SMILES) | growth
Cn1c(O)c(C(/C=C/c2ccccc2)=Nc2ccccc2N)c(=O)n(C)c1=O | 107%
CCN(CC)CCOc1ccc(Nc2ncc3cc(-c4ccc(O)cc4)c(=O)n(C)c3n2)cc1 | 55.7%
c1ccc2cc(Cn3c[n+](Cc4ccc5ccccc5c4)c4ccccc43)ccc2c1 | -47.9% (active)
C#Cc1cccc(Oc2ccc(NC(=O)CCl)cc2)c1 | 31.4% [8.25 µM]
COc1ccc(NC(=O)c2sc3nc4c(cc3c2N)CCCC4)cc1 | 25.5%
CC1=C(C(=O)n2c3ccccc3c3ccccc32)C(c2cccc([N+](=O)[O-])c2)C(C(=O)n2c3ccccc3c3ccccc32)=C(C)N1 | 99.4%
O=C(N=Nc1c(O)[nH]c2ccccc12)Nc1ccc(Cl)cc1 | 102%
C/C(=N\O)C(=O)NCCCCCC(=O)Nc1ccccc1 | 96.2%
COCCCOc1cc(C[C@@H](C[C@H](N)[C@@H](O)C[C@H](C(=O)NCC(C)(C)C(N)=O)C(C)C)C(C)C)ccc1OC | 105%
O=C(N/N=C/c1ccc(O)cc1O)c1ccc(Nc2ccnc(C(F)(F)F)c2)cc1 | 48.2%
CCOC(=O)NN1CC(O)=C(c2nc(-c3ccc(Br)cc3)cs2)C1=N | 97%
COC(=O)Cc1nc(C#N)c(N(C)C)o1 | 101%
O=C1/C(=C/c2ccc(C(F)(F)F)cc2)COc2ccc(O)cc21 | 76.4%
COc1cc(C#Cc2ccc(=O)oc2C#Cc2ccccc2)cc(OC)c1OC | 89.4%
N#Cc1c(-c2ccccc2)cc(-c2ccccc2)n(CCCC(=O)NO)c1=O | 12.5%
COc1ccc(C2=NN(C(=O)c3cc(OC)c(OC)c(OC)c3)C(c3ccc(N(C)C)cc3)C2)cc1 (stereo not given) | 29.3%
Clc1ccc(-c2cn3ccsc3n2)c(Cl)c1Cl | 95.7%
Cc1ccc2nc(Cl)c(Cn3nnnc3SCc3ccccc3)cc2c1 | 97.3%
COc1ccc2nc(SCC(=O)Nc3ccccc3C)[nH]c2c1 | 94.2%
COc1cc(C2Cc3ncccc3-c3[nH]c(=O)c4cccnc4c32)cc(OC)c1OC (stereo not given) | 17.3%
